This is an account of results in PubChem BioAssay (NCI).

Each structure is given as a SMILES string. Compounds without any hit were thinned out: in the full panel of roughly 83,000, 20% have a hit.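 Interpretation: 100, growth as untreated; towards 0, rising growth inhibition; 0, no net growth; 0 to -100, cell death. Compounds scoring below 10 were considered active.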 Unmarked numbers belong to inactive results. Active and inactive are the calls of the source.

Common to all, as to test: NCI-60 one-dose screen, 48 h (100 = growth as untreated, 0 = no growth, -100 = all killed)
The subject of one test is SK-MEL-2 melanoma. To be noted: 10 µM.
The test system of the next test is EKVX NSCLC. The conditions noted are these: 10 µM.
The test system of the next test is SN12C renal. To be noted: 10 µM.
The subject of another test is UO-31 renal. The conditions noted are these: 10 µM.
The next test concerns TK-10 renal. The conditions noted are these: 10 µM unless noted.
The next test has as its system ACHN renal. The conditions noted are these: 10 µM.
For a further test, the system named is A498 renal. To be noted: 10 µM.
Another test relates to CCRF-CEM leukemia. To be noted: 10 µM.
For a further test, the system named is MOLT-4 leukemia. The conditions noted are these: 10 µM.
The next test deals with SR leukemia. To be noted: 10 µM.
For a further test, the system named is RPMI-8226 leukemia. The conditions noted are these: 10 µM.
Another test concerns OVCAR-8 ovarian. To be noted: 10 µM.
The next test deals with OVCAR-5 ovarian. The conditions noted are these: 10 µM.
Another test has as its system OVCAR-4 ovarian. The conditions noted are these: 10 µM.
The next test concerns IGROV1 ovarian. The conditions noted are these: 10 µM.
The subject of a further test is OVCAR-3 ovarian. The conditions noted are these: 10 µM.
The test system of the next test is HS 578T breast. To be noted: 10 µM.
The next test concerns NCI/ADR-RES ovarian. To be noted: 10 µM.
Another test deals with CAKI-1 renal. The conditions noted are these: 10 µM.
Another test concerns SK-OV-3 ovarian. To be noted: 10 µM.

Take `O=c1cc(-c2ccccc2)nc2cc(-c3ccco3)[nH]n12`: the growth is 102% in the test with SK-MEL-2 melanoma; 89.7% with EKVX NSCLC; 96% in the test with SN12C renal; 74.6% in the test on UO-31 renal; 124% in the test with TK-10 renal; 91% with ACHN renal. Moreover, the growth with A498 renal was 82.1%; with CCRF-CEM leukemia it was 78.7%; with MOLT-4 leukemia, 87%; in the test with SR leukemia, 13.1%; in the test on RPMI-8226 leukemia, 71.6%; with OVCAR-8 ovarian, 101%. Moreover, the growth in the test with OVCAR-5 ovarian was 116%; with OVCAR-4 ovarian it was 91.5%; in the test on IGROV1 ovarian, 70.5%; with OVCAR-3 ovarian it was 93.7%; in the test with HS 578T breast it was 89.2%; with NCI/ADR-RES ovarian, 98.9%.

As for `CC12CC3CC1C(C(=O)O2)C3C(=O)O` (configuration not stated), the growth with SK-MEL-2 melanoma is 94.7%; in the test with EKVX NSCLC, 105%; in the test on SN12C renal, 105%; with UO-31 renal, 93.5%; with TK-10 renal, 94.5%; in the test with ACHN renal, 105%. In addition, the growth was 106% in the test on A498 renal; 101% in the test on CCRF-CEM leukemia; 100% in the test on MOLT-4 leukemia; 93.1% in the test on SR leukemia; 108% in the test with RPMI-8226 leukemia; 104% in the test on OVCAR-8 ovarian. Besides, the growth in the test on OVCAR-5 ovarian is 97.8%; in the test on OVCAR-4 ovarian, 111%; in the test on IGROV1 ovarian, 114%; in the test with OVCAR-3 ovarian, 101%; in the test on HS 578T breast, 108%; with NCI/ADR-RES ovarian it was 97.5%.

Consider `CCCNC(=O)c1ccc(S(N)(=O)=O)cc1`, for which the growth in the test on SK-MEL-2 melanoma is 120%; in the test on EKVX NSCLC it was 112%; in the test with SN12C renal it was 107%; in the test with UO-31 renal it was 107%; in the test on TK-10 renal, 119%; with ACHN renal, 101%. For the same molecule, the growth with CAKI-1 renal was 110%; in the test with CCRF-CEM leukemia it was 81.6%; with RPMI-8226 leukemia, 96.9%; in the test with OVCAR-8 ovarian, 122%; in the test on OVCAR-5 ovarian it was 89.7%; in the test on OVCAR-4 ovarian, 84.3%. Further, the growth in the test on SK-OV-3 ovarian is 105%; with IGROV1 ovarian it was 135%; in the test on OVCAR-3 ovarian, 113%; in the test on NCI/ADR-RES ovarian, 99.5%.

On to `Oc1ccc2c(c1)OCC1(O)Cc3cc(O)c(O)cc3C21` (configuration not stated), for which the growth in the test on SK-MEL-2 melanoma is 65.7%; in the test on EKVX NSCLC, 107%; with SN12C renal it was 100%; in the test on UO-31 renal, 58.9%; with TK-10 renal, 106%; in the test with ACHN renal, 104%. Besides, the growth in the test with CAKI-1 renal was 85.5%; in the test on CCRF-CEM leukemia, 71.5%; in the test on MOLT-4 leukemia, 316%; in the test on SR leukemia, 78.4%; with RPMI-8226 leukemia it was 62.5%; in the test on OVCAR-5 ovarian it was 96.3%. The growth is 38.2% in the test on OVCAR-4 ovarian; 193% in the test on SK-OV-3 ovarian; 75.3% with IGROV1 ovarian; 93.7% in the test on OVCAR-3 ovarian; 102% in the test on HS 578T breast; 91.7% in the test on NCI/ADR-RES ovarian.

Consider `O=C(CS)Nc1ccc2ccccc2c1`, for which the growth with SK-MEL-2 melanoma is 116%; in the test with EKVX NSCLC it was 119%; in the test with SN12C renal it was 101%; with UO-31 renal, 88.7%; in the test on TK-10 renal, 128%; in the test on ACHN renal, 93.6%. Moreover, the growth in the test on A498 renal is 98.8%; with CCRF-CEM leukemia it was 81.1%; in the test with MOLT-4 leukemia, 84.5%; in the test with SR leukemia, 94.9%; with OVCAR-8 ovarian it was 114%; in the test with OVCAR-5 ovarian, 102%. Further, the growth with OVCAR-4 ovarian was 116%; in the test on SK-OV-3 ovarian it was 108%; with IGROV1 ovarian, 107%; with NCI/ADR-RES ovarian, 112%.

In the case of `C#Cc1cccc(NC(=O)c2ccc(Cl)cc2Cl)c1`, the growth in the test with SK-MEL-2 melanoma was 98.6%; in the test with EKVX NSCLC, 91.3%; in the test on SN12C renal, 95.7%; in the test on UO-31 renal, 91.7%; in the test with TK-10 renal it was 106%; in the test on ACHN renal it was 93.5%. The growth was 102% in the test on A498 renal; 88.2% with CCRF-CEM leukemia; 82.1% in the test on MOLT-4 leukemia; 115% in the test with SR leukemia; 105% in the test with OVCAR-8 ovarian; 110% in the test with OVCAR-5 ovarian. The growth was 95.5% with OVCAR-4 ovarian; 95.5% in the test with SK-OV-3 ovarian; 115% with IGROV1 ovarian; 109% in the test on OVCAR-3 ovarian; 108% with HS 578T breast; 104% with NCI/ADR-RES ovarian.

With `COc1ccc(C)cc1OC`, the growth is 112% in the test with SK-MEL-2 melanoma; 108% in the test with EKVX NSCLC; 99.3% with SN12C renal; 89.8% with UO-31 renal; 104% in the test on TK-10 renal; 115% with ACHN renal. Besides, the growth with CAKI-1 renal is 101%; with MOLT-4 leukemia it was 110%; in the test on SR leukemia, 99%; in the test with OVCAR-8 ovarian, 102%; with OVCAR-5 ovarian, 114%; in the test on OVCAR-4 ovarian, 104%. The growth in the test with SK-OV-3 ovarian was 108%; in the test on IGROV1 ovarian, 99.8%; in the test on OVCAR-3 ovarian, 102%; with HS 578T breast, 114%; in the test with NCI/ADR-RES ovarian, 101%.

Turning to `N#Cc1ccc(NC(=O)Nc2cccc(C#N)c2)cc1`, the growth is 97.3% in the test with SK-MEL-2 melanoma; 94.5% in the test with EKVX NSCLC; 94% in the test on SN12C renal; 75.6% in the test on UO-31 renal; 113% in the test on TK-10 renal; 92.5% in the test with ACHN renal. Besides, the growth in the test with A498 renal is 86%; in the test with CCRF-CEM leukemia, 72.4%; in the test on MOLT-4 leukemia, 78.7%; with SR leukemia, 72.2%; in the test with RPMI-8226 leukemia it was 30.9%; in the test with OVCAR-8 ovarian it was 83.6%. The growth is 116% in the test with OVCAR-5 ovarian; 91.2% in the test with OVCAR-4 ovarian; 115% in the test with SK-OV-3 ovarian; 78% with IGROV1 ovarian; 105% with OVCAR-3 ovarian; 99.1% in the test with HS 578T breast. The growth in the test with NCI/ADR-RES ovarian was 90.1%.

Consider `O=C(N/N=C\c1cc(Br)cc(Br)c1O)N/N=C/c1cc(Br)cc(Br)c1O`, for which the growth in the test with SK-MEL-2 melanoma is -23.8% (active); in the test with EKVX NSCLC, 69.3%; in the test with SN12C renal, 59%; in the test on UO-31 renal it was 31%; in the test with TK-10 renal it was 65.5%; with ACHN renal, 52.2%. The growth is 70.4% in the test on A498 renal; 3.69% (active) with CCRF-CEM leukemia; 36.4% in the test on MOLT-4 leukemia; -18.4% (active) with SR leukemia; 55.5% in the test on OVCAR-8 ovarian; 64.6% in the test with OVCAR-5 ovarian. Further, the growth with OVCAR-4 ovarian is 43.4%; in the test on SK-OV-3 ovarian it was 79.7%; in the test on OVCAR-3 ovarian it was 12.1%; in the test with HS 578T breast, 60.6%; in the test with NCI/ADR-RES ovarian, 35.6%.
